Shown are actives, neighbours in structure and some others; about 3.9% of the full set was active somewhere.
KKLEB tox = cytotoxicity in KKLEB CF airway cells, primary screen, cytotoxicity control for CF NF-kB inhibitor project, cell-based, uHTS, fluorescence assay plates | KKLEB CF airway cells viability, ATPlite luminescence, overnight; hits give low values; cells stimulated with P. aeruginosa culture filtrate | activity change (cytotoxicity), % at 5 µM | 360,000 tested, 0.36% active;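 active = corrected activity change at or below -50% at 5 µM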
Peg3 promoter = Peg3 promoter-driven luciferase inhibitors, primary screen, cell-based, HeLa, luciferase luminescence; inhibition, % at 20 µM; 360,000 tested, 1.7% active; HeLa PEG-Prom luciferase reporter, overnight;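 active = inhibition of at least 50% at 20 µM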
HIF-2a block = HIF-2a reporter inhibitors, primary screen, luminescence, 786-0 RCC cells | AID 624352, 2012 | 360,000 tested, 0.72% active | inhibition, % at 18.8 µM | 786-0 RCC cells HIF-2a reporter, luciferase luminescence, overnight;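 active = inhibition of the luminescence signal of 40% or more relative to plate controls, in a single-dose primary screen at 18.75 µM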
TROY NFkB inh = inhibitors of TROY-driven NF-kB signaling, primary screen, Q293 LMP1-TROYcd cells, NF-kB luciferase, uHTS; Q293 LMP1-TROYcd NF-kB luciferase reporter, 4 h; inhibition, % at 10 µM; 360,000 tested, 0.98% active;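 active = compounds whose plate-normalised and pattern-corrected inhibition of the luciferase reporter signal at the single screening dose is 50% or more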
TWEAK Fn14 block = inhibitors of TWEAK-Fn14 signaling, primary screen, luciferase reporter cells, uHTS. TWEAK-stimulated Fn14 reporter cells, luciferase luminescence, 8 h. inhibition, % at 10 µM. 360,000 tested, 2% active; in the data active = inhibition above about 50%
CF NFkB block = inhibitors of PAF-induced NF-kB signaling, primary screen, cell-based, GFP fluorescence, uHTS; KKLEB NF-kB-GFP reporter, GFP fluorescence overnight; 360,000 tested, 0.86% active; AID 588850, 2011; inhibition, % at 5 µM;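 active = at least 50% inhibition at 5 µM, scaled per plate between neutral and stimulator controls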;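 note: PAF is a Pseudomonas aeruginosa culture filtrate used as stimulus; plate controls were PAF-stimulated DMSO wells for no effect and unstimulated DMSO wells for full effect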
An asterisk follows results filed as active.

What do the screens show for `O=[N+]([O-])c1ccc2nc(/C=C/c3ccc(Cl)cc3)[nH]c2c1`?
KKLEB tox: 1.0; Peg3 promoter: -127.8; HIF-2a block: -377.0; TROY NFkB inh: 70.8*; TWEAK Fn14 block: 76.1*; CF NFkB block: 2.6

How did CCN(CC)CCNC(=O)c1ccc(NC(=O)c2cn(-c3ccc(F)cc3)nc2-c2cccc(OC)c2)cc1 do in these assays?
KKLEB tox: -19.4; Peg3 promoter: 101.5*; HIF-2a block: -17.4; TROY NFkB inh: -33.7; TWEAK Fn14 block: -70.3; CF NFkB block: -16.0

How did C[C@@H](C(=O)Nc1ccc2c(c1)OCO2)n1c(=O)[nH]c2ccccc2c1=O do in these assays?
KKLEB tox: 1.5; Peg3 promoter: -23.8; HIF-2a block: -6.7; TROY NFkB inh: 1.7; TWEAK Fn14 block: -5.1; CF NFkB block: -6.2

Results for CCN(CC)c1ccc2nc3ccccc3[n+](CC)c2c1 ?
KKLEB tox: 12.6; Peg3 promoter: 56.9*; HIF-2a block: 16.7; TROY NFkB inh: 25.1; TWEAK Fn14 block: 64.1*; CF NFkB block: -5.2

How did O=C(Nc1ccc(S(=O)(=O)N2CCc3ccccc32)cc1)c1ccc2c(c1)OCO2 do in these assays?
KKLEB tox: 11.5; Peg3 promoter: -27.3; HIF-2a block: -78.0; TROY NFkB inh: 1.5; TWEAK Fn14 block: 58.0*; CF NFkB block: -13.2

What do the screens show for `CCCCN(Cc1ccccc1)c1ncnc2nc[nH]c12`?
KKLEB tox: 4.6; Peg3 promoter: -213.0; HIF-2a block: -142.4; TROY NFkB inh: -19.3; TWEAK Fn14 block: -12.1; CF NFkB block: 30.6

How did C/C=C(/C(=C/C)c1ccc(O)cc1)c1ccc(O)cc1 do in these assays?
KKLEB tox: -10.3; Peg3 promoter: 16.9; HIF-2a block: -6.5; TROY NFkB inh: 25.7; TWEAK Fn14 block: 14.3; CF NFkB block: 21.1

What do the screens show for `Cc1ccc(S(=O)(=O)Nc2ccc(Cl)cc2)cc1NC(=O)c1cc2c(s1)CCCC2`?
KKLEB tox: 6.8; Peg3 promoter: 11.9; HIF-2a block: 7.7; TROY NFkB inh: 61.8*; TWEAK Fn14 block: 72.4*; CF NFkB block: 9.1

What do the screens show for `COc1cc(NS(=O)(=O)c2cc3c(cc2C)NC(=O)CO3)cc(OC)c1`?
KKLEB tox: 5.1; Peg3 promoter: 14.4; HIF-2a block: -1.1; TROY NFkB inh: 1.7; TWEAK Fn14 block: 22.6; CF NFkB block: 2.9

What do the screens show for `O=[N+]([O-])c1ccc(Sc2nnnn2-c2ccccc2)c(Cl)c1`?
KKLEB tox: -25.7; Peg3 promoter: 17.9; HIF-2a block: 6.2; TROY NFkB inh: 24.1; TWEAK Fn14 block: 33.4; CF NFkB block: 19.4

What do the screens show for `COc1cccc(NC(=O)CN(C)C(=O)c2cc(-c3cccc(Br)c3)nc3ccccc23)c1`?
KKLEB tox: -7.4; Peg3 promoter: 71.1*; HIF-2a block: -8.7; TROY NFkB inh: 38.6; TWEAK Fn14 block: 47.1; CF NFkB block: -25.4

How did CC(=O)Nc1c(C)ccc(CNC(=O)COc2ccc(F)cc2)c1C do in these assays?
KKLEB tox: 6.0; Peg3 promoter: 0.3; HIF-2a block: 16.6; TROY NFkB inh: 6.1; TWEAK Fn14 block: 4.9; CF NFkB block: 0.0

How did CC(NCc1ccc(-c2ccccc2)cc1)C(O)c1ccccc1 (configuration not stated) do in these assays?
KKLEB tox: -26.2; Peg3 promoter: 74.5*; HIF-2a block: -8.3; TROY NFkB inh: 19.9; TWEAK Fn14 block: -35.5; CF NFkB block: 37.7

How did COc1ccccc1CNc1nc(Nc2cccc(-c3cnco3)c2)c2sccc2n1 do in these assays?
KKLEB tox: -15.8; Peg3 promoter: 91.4*; HIF-2a block: -6.8; TROY NFkB inh: 75.1*; TWEAK Fn14 block: 97.8*; CF NFkB block: 22.3

What do the screens show for `CNc1nc(NCc2ccccc2)c2sccc2n1`?
KKLEB tox: -5.6; Peg3 promoter: -25.5; HIF-2a block: -33.6; TROY NFkB inh: 8.9; TWEAK Fn14 block: -53.5; CF NFkB block: -24.2

Bioassay records deposited in PubChem BioAssay by Sanford-Burnham Center for Chemical Genomics.
